Laboratory results from PubChem BioAssay AID2315 (National Center for Advancing Translational Sciences (NCATS), 2010).
About 27,000 (9.3%) of roughly 290,000 compounds were called active. This is one part of a sample in which actives are shown more often than they occur. A number with no mark means an inactive call. Cut-off read from the data, not from the text of the source: active = inhibition mostly above about 28% (no sharp cut-off); inactive = mostly below about 43%.

experiment: A qHTS for Small Molecule Inhibitors of Shiga Toxin; conditions: Vero cells, Shiga toxin protein synthesis inhibition reporter; at 38.7 µM, hits give high values; note: 0% is about no effect

SMILES	inhibition
COC(=O)Cc1ccc(Oc2ncc(C(F)(F)F)cc2Cl)cc1	26.3%
Cc1ccc(/C=N/NC(=S)Nc2cccc(S(=O)(=O)N(C)C)c2)o1	40.8%
CCOc1cccc(-c2nnc(SCC(=O)NC3CC3)n2C)c1	27%
COc1ccc(CN2CCc3nc(Nc4ccccc4)ncc3C2)c(OC)c1OC	3.91%
COc1ccc(Cl)cc1NC(=O)c1cccc(N2C(=O)C3CC=CCC3C2=O)c1 (stereo unspecified)	-4.45%
Cc1nnc(NCCO)c2ccccc12	10.4%
CCc1ccccc1NC(=O)c1ccc2snnc2c1	-5.07%
C=CCn1c(=NC(=O)c2cccs2)sc2cc(NC(C)=O)ccc21	47.4% (active)
COc1ccc(C(=O)Nc2ccccc2C(=O)N2CCN(c3ccccc3)CC2)cc1	-6.97%
COc1ccc(NS(=O)(=O)c2ccc(NC(=S)NC(=O)CC(C)C)cc2)cc1	-7.41%
CC1(C(=O)O)CCC(C(=O)Nc2ccc(Cl)c(Cl)c2)C1(C)C (stereo unspecified)	-2.66%
CCCCNC(=O)C1(O)c2ccccc2NC(=O)N1c1ccc(Cl)cc1 (stereo unspecified)	20.3%
CCNS(=O)(=O)c1ccc(NC(=O)c2cncc(Br)c2)cc1	-9.77%
COc1ccc(/C=N/NC(=O)c2ccncc2)cc1CN1CCCc2ccccc21	-1.95%
O=C(C1CCCO1)N1CCN(C(=S)Nc2cccc(Cl)c2)CC1 (stereo unspecified)	-2.49%
Cn1c(SCC(=O)C(C)(C)C)nnc1-c1ccccn1	51.8%
O=C(CCN1C(=O)[C@H]2CC=CC[C@H]2C1=O)NCc1nc(-c2ccccc2)no1	24.8%
CCCc1ccc(OCCNC(=O)c2ccco2)cc1	78.3% (active)
Cc1ccc(NC(=O)C2CCN(S(=O)(=O)c3ccc4c(c3)NC(=O)CO4)CC2)cc1C	-2.09%
CNC(=O)c1sc(Nc2ccc(OCc3ccccc3)cc2)nc1C	43.2%
CCN(CC)C(=O)CSc1ncnc2c1cnn2-c1ccccc1	66.2% (active)
Cc1ccc(C(=O)CSc2nc3ccccc3c(=O)n2N)o1	77.2%
O=C(CN1CCC(NC(=O)Nc2ccccc2)CC1)Nc1cccc([N+](=O)[O-])c1	-6.37%
COc1ccc(/C(N)=N/OC(=O)CCCc2ccccc2)cc1	89.8% (active)

SMILES	inhibition
COc1ccc(CN2C(=O)C(C)S/C2=N/N=C/c2ccco2)cc1 (stereo unspecified)	137% (active)
COc1ccc(-c2cc(C(=O)N3CCN(Cc4ccc5c(c4)OCO5)CC3)on2)cc1OC	-5.83%
CCCc1cc(=O)oc2c(C)c(OCC(=O)NCc3ccccn3)ccc12	-5.37%
COC(=O)c1cccc(N(C(=O)CNC(=O)c2cccs2)C(C(=O)NCC2CCCO2)c2ccc(OC)c(OC)c2)c1 (stereo unspecified)	22.3%
Cc1nc(SCC(=O)NC2CCCC2)[nH]c(=O)c1C	-3%
CCC1=C(OC(=O)N(CC)CC)N2C(=O)OC(=NCCc3c[nH]c4ccccc34)[C@]2(C)[C@H]2C1=CC[C@H]1C(=O)N(CC)C(=O)[C@H]12	2.44%
Cc1c(C(C)(C)O)[nH]c2ccc(C#N)cc12	7.17%
O=[N+]([O-])c1ccc(O)c(/C=N/Nc2ccccc2[N+](=O)[O-])c1	33.7% (active)
O=C(C1CCCN(S(=O)(=O)c2ccc([N+](=O)[O-])cc2)C1)N1CCCCC1 (stereo unspecified)	2.21%
O=C(/C=C/c1ccco1)NC(=S)N1CCCCC1	47.5% (active)
COC(=O)C1C(=O)c2c([nH]c(C(=O)OCCSC)c2C)CC1C (stereo unspecified)	57.7% (active)
CC(=O)Nc1ccc(NC(=O)CSc2nnnn2-c2ccccc2F)cc1	61.1%
Cc1ccc(S(=O)(=O)N(C)C)cc1NC(=O)COC(=O)C1COc2ccccc2O1 (stereo unspecified)	-6.06%
C/C(=N\NC(=O)Cc1ccc(F)cc1)c1ccc(F)cc1	11.6%
CCn1c(SCC(=O)N(C)C2CCS(=O)(=O)C2)nnc1-c1cccs1 (stereo unspecified)	-0.571%
COc1ccc(/C=C2\SC(=O)N(CCC(=O)NC3CCS(=O)(=O)C3)C2=O)cc1 (stereo unspecified)	65.1% (active)
COc1cc(NS(=O)(=O)c2ccc(NC(=O)c3ccc([N+](=O)[O-])cc3)cc2)ncn1	-2.79%
CC1CN(C(=S)SCC(=O)c2ccccc2)CC(C)O1 (stereo unspecified)	94.2% (active)
COc1ccc(C(=O)NC2CCN(C(=O)Nc3ccc(F)cc3)CC2)cc1	-7.18%
Cc1ccnc(NC(=O)c2ccco2)n1	24.9%
CCCc1nc2ccccc2c(=O)n1NC(=O)c1c(O)c2ccccc2[nH]c1=O	110% (active)
Cc1ccc(S(=O)Cc2ccc(C(=O)N3CCN(C4CCCCC4)CC3)o2)cc1 (stereo unspecified)	-3.36%
CCCc1cc(C(=O)N2CCCC(CO)(CCCc3ccccc3)C2)n(C)n1 (stereo unspecified)	-8.83%
c1ccc2sc(NN=C3CCCC3)nc2c1	72.4% (active)

SMILES	inhibition
Cc1ccc(-n2nc3cc(Cl)c(NC(=O)c4ccco4)cc3n2)cc1	75.3% (active)
O=C(CSc1nnc(-c2ccccc2O)o1)NC1CCCCC1	-7.64%
CCc1ccccc1NC(=O)NCCN1CCCCC1	-9.72%
CN(C)C(=O)CCC(=O)N1CCCCC1C(=O)Nc1ccc(Oc2ccccc2F)cc1 (stereo unspecified)	-6.54%
Cc1nn(CC(=O)NC2CCCCC2)c(=O)c2cccn12	1.03%
CN1CCN(C(=O)CCc2nc(-c3ccc(Cl)cc3)no2)CC1	42.8%
CCOc1ccc(NC(=O)CCCCCN2C(=O)[C@@H]3Cc4ccccc4CN3C2=O)cc1	3.39%
CC(C)c1ccc(S(=O)(=O)NC2CCCC2)cc1	-8.49%
CCCCc1ccc(NC(=O)NCc2cccnc2)cc1	6.04%
Cc1cc(Cl)c2oc(C(=O)N(C)C(C)c3ccccn3)c(C)c2c1 (stereo unspecified)	50.1% (active)
Cc1nn(-c2ccccc2)c(Cl)c1/C=N/NC(=O)c1nn(C)cc1[N+](=O)[O-]	31.8%
CC(=O)c1c(C)n(-c2ccc(C)cc2)c2ccc(O)cc12	-16.2%
CC(C)CC(O)C1CCN(C(=O)CCc2nnc(-c3ccc4c(c3)OCO4)o2)CC1 (stereo unspecified)	-6.93%
CCCn1c(C)cc(/C=C(\C#N)C(=O)OCC(=O)Nc2cc(OC)c(OC)c(OC)c2)c1C	32.6% (active)
Cc1cccc(N2C(=O)c3ccc(C(=O)Nc4cccc(C(=O)O)c4)cc3C2=O)c1	19%
O=C(c1cccs1)N(Cc1cc2ccccc2[nH]c1=O)CC1CCCO1 (stereo unspecified)	-16%
COc1cccc(NC(=O)c2cc(S(=O)(=O)N3CCc4ccccc43)cn2C)c1	7.48%
Nc1c(C(=O)c2cccs2)sc2nsc(SCCN3CCCCC3)c12	45.8% (active)
NC(=O)c1c(NC(=O)c2ccccc2)sc2c1CCCC2	68.2% (active)
COCc1cc(=O)oc2cc(NS(=O)(=O)c3ccc(C)cc3)ccc12	7.5%
CCC1CCCCN1C(=O)CSc1nc2c(c(=O)n1C)SC(C)C2 (stereo unspecified)	-5.97%
O=C(NCc1ccccn1)c1ccc2nc(-c3ccco3)c(-c3ccco3)nc2c1	5.29%
COc1ccccc1Oc1nc(-c2cccnc2)nc2ccccc12	10.4%
COC(=O)C(=Nc1ccccc1)/C(C(=O)C(=O)N(C)c1ccccc1)=C(\O)c1ccc(Cl)cc1	127% (active)

SMILES	inhibition
O=C(Nc1ccc(OCC(=O)N2CCOCC2)cc1)c1cc(F)c(F)cc1Cl	24.7%
Cc1cccc(NC(=O)C2CCCN(C(=O)NCc3ccccc3)C2)c1C (stereo unspecified)	14.7%
CN(C(=O)CCn1c(=S)oc2ccccc21)C1CCCCC1	-6.3%
CCOCCCNC(=O)c1ccc(CS(=O)(=O)c2cccc(C(F)(F)F)c2)o1	21.3%
CC1(C(=O)N/N=C/c2cc3c(cc2Br)OCO3)CC1(Br)Br (stereo unspecified)	-11.8%
Cc1ccc(F)c(NC(=O)CCOc2ccccc2C)c1	2.89%
CC(C)=NN1C(=O)c2ccccc2NC1(C)C	91.4% (active)
Cc1cc(N2CCN(c3ccccc3)CC2)nc(N2CCOCC2)n1	-8.49%
O=C(NCCCn1ccnc1)c1cc(Br)c(Br)s1	-8.29%
COC(=O)c1cc(NS(=O)(=O)c2ccc3c(c2)c(=O)n(C)c(=O)n3C)cc(C(=O)OC)c1	-1.69%
COc1ccc(CSc2nnnn2-c2ccc(C(=O)O)cc2)cc1	-2.72%
C=CCc1cc(C)ccc1OCCCn1ccnc1	-4.77%
NS(=O)(=O)c1ccc(CNC(=O)c2cccc(Oc3ccccc3)c2)cc1	6.72%
COc1ccc(CNC(=O)Cc2ccc(-c3ccccc3)cc2)cc1OC	-1.2%
Clc1ccc(C[n+]2cc(-c3ccccc3)n3c2CCC3)cc1	12.3%
O=C(NC1CCCC1)c1ccc(Br)s1	30.7%
Cc1ccc(C)c(N2CCN(C(=O)CCCCCn3c(=S)[nH]c4ccc(N5CCOCC5)cc4c3=O)CC2)c1	1.81%
O=S(=O)(c1ccc(-c2ccno2)s1)N1CCCCC1	-11.5%
CCCOC1CCCN(C(=O)c2cc(COc3cncc(Cl)c3)on2)C1 (stereo unspecified)	54.4% (active)
Cc1c(C(=O)N/N=C/c2ccccc2)[nH]c2c([N+](=O)[O-])cccc12	-9.32%
COc1ccc(CNS(=O)(=O)c2ccc(-c3cnc(C4CC4)o3)cc2)cc1	-4.74%
CCC(C)c1ccc(NC(=S)N2CCCC2)cc1 (stereo unspecified)	68% (active)
Cc1cccc(NC(=O)COc2ccccc2C)n1	99.9% (active)
O=S(=O)(Nc1ccccc1Br)c1cccs1	6.38%
